Assay outcomes deposited in PubChem by Center for Chemical Genomics, University of Michigan.
HIV TAR-Tat – HIV-1 TAR-Tat binding disruption. HIV-1 TAR RNA, Tat peptide displacement FRET; hits give high values. z-score (no concentration beside the values). 0.6% of 100,000 active; active means z-score of 3 or more in at least 2 runs
CDC25B-CDK2 inh – human CDC25B-CDK2/CyclinA binding inhibition; HTRF CDC25B-CDK2/CyclinA binding, anti-His/anti-Flag; hits give high values; z-score (concentration not given with the values); 0.72% of 94,000 active; AID 1259370; P30305+P24941; in the data active means z-score above about 3.2
Numbers without * were called inactive; nt = no result given. Sampled rows, rich in hits. Any-hit rate of the full collection: about 0.93%.

SMILES	HIV TAR-Tat	CDC25B-CDK2 inh
CC(C)Nc1cc(N2CCCCC2)c2noc3c2c1C(=O)c1ccccc1-3	0.79	-1.2
COc1ccc2nc(NC(=O)Cn3cnc(S(=O)(=O)N4CCc5ccccc54)c3)sc2c1	-0.6	nt
Cc1ccc(C)n1-c1ccc(Cl)cc1C(=O)O	14*	-2.1
COc1ccc(NC(=O)CSc2nc3cc(OC)c(OC)cc3c3nc(C)nn23)cc1Cl	nt	-0.39
COc1ccc(N2CSC3=C(C#N)C(c4c(F)cccc4Cl)CC(=O)N3C2)cc1 (configuration not stated)	-1.8	3.7*
Cc1noc(-c2ccccc2)c1NC(=O)NCC1COc2ccccc2O1 (configuration not stated)	nt	7*
COc1cc(OC)cc(C(=O)Nc2noc3ccccc23)c1	0.69	-1.3
CC(C)OCCCNC(=O)c1ccc2c(=O)[nH]c3c(C(=O)NC4CCCC4)sc(=S)n3c2c1	2.1	nt
Cn1c(=O)c2c(-c3ccccc3Br)n(-c3ccccc3)cc2n(C)c1=O	0.54	-0.69
C=CCn1c(SCC(=O)NCCCO)nc2sc(C)c(C)c2c1=O	1.6	-1.2
COCCNc1ncnc2sc(C(=O)O)c(C)c12	2.5	nt
CCCN1CCN(c2cc(NCCOC)c3c4c(onc24)-c2ccccc2C3=O)CC1	-0.12	-2.1
N#CC1=C2N=C(N)c3ccccc3N2C2=C(C(=O)CCC2)C1c1cccc(Br)c1 (configuration not stated)	-5.1	18*
Cc1c(C)n(CC(O)CNCCc2ccccc2)c2ccccc12 (configuration not stated)	-0.56	-3.1
Cc1cc(-c2ccc(=O)[nH]n2)cc(S(=O)(=O)Nc2ccccc2)c1C	0.95	nt
O=C1CCN(c2cc(Nc3cccc(F)c3)c3c4c(onc24)-c2ccccc2C3=O)CC1	17*	7.8*
Cc1nc2sccn2c1C(=O)NN	nt	15*
c1ccc(C2CC3CC(c4ccccc4)N2O3)cc1 (configuration not stated)	-0.7	-1.8
CCCCC(C(=O)O)N1C(=O)C2C3c4ccccc4C(c4ccccc43)C2C1=O (configuration not stated)	-0.08	-0.38
CSc1ncc(C(=O)Nc2ccc(Br)cc2F)c(C)n1	1.4	nt
CN1CCN(c2cc(NCCN3CCCC3)c3c4c(onc24)-c2ccccc2C3=O)CC1	-3.5	-2.2
O=C(Nc1sc2c(c1C(=O)N1CCCC1)CCC2)c1ccccc1F	nt	-0.63
COc1cc2nc(Nc3ccc(C)c(Cl)c3)nc(N)c2cc1OC	1.3	4.9
O=c1c(O)cc([C@H]2Oc3cc(O)cc(O)c3C[C@H]2O)cc2c([C@H]3Oc4cc(O)cc(O)c4C[C@H]3O)cc(O)c(O)c12	18*	nt
Cc1cc(N2CCOCC2)nc(-n2cnc(SCc3ccccc3)n2)n1	0.83	-0.48
SMILES	HIV TAR-Tat	CDC25B-CDK2 inh
c1ccc(CN2CCn3c(nc4ccccc43)C2)cc1	0.68	-1.8
CCOC(=O)c1cc(CO)cc(C(=O)OCC)c1	nt	-2
O=C(CC1CCCC1)Nc1cccc2nsnc12	-0.39	nt
Nc1ccc(N2CCn3c(nc4ccccc43)C2)cc1	-1.7	13*
O=C(O)c1ccc2c(c1)C1C=CCC1C(c1ccc(F)cc1)N2 (configuration not stated)	10*	0.41
Cc1oc(-c2ccc(F)cc2)cc1-c1nn2c(-c3ccoc3C)nnc2s1	18*	1.8
Cc1cccc(-c2cc(N3CCN(S(=O)(=O)c4cccc5nsnc45)CC3)ncn2)c1	1.1	nt
CCOC(=O)c1c(NC(C)=O)c2c3c(sc2n1Cc1cn2ccccc2n1)CCCC3	1.7	nt
CCNc1cc(N2CCCC(C(=O)OCC)C2)c2noc3c2c1C(=O)c1ccccc1-3 (configuration not stated)	1.8	-2
COc1c(Cl)c(C)c2c(c1Cl)OC(=O)c1c(C)c(Cl)c(O)c(Cl)c1O2	30*	nt
CCn1c(C)c(C2=CCN(S(=O)(=O)c3cccc4nsnc34)CC2)c2ccccc21	0.95	-0.74
CCOC(=O)c1c(NC(C)=O)c2c3c(sc2n1CC(=O)NCc1ccco1)CCCC3	14*	nt
Oc1ccc(-c2cc(-c3ccc(O)cc3)nc(-c3ccccc3)n2)cc1	nt	2.5
O=c1cc(-c2cc(O)c(O)c(O)c2)oc2cc(O)cc(O)c12	10*	nt
Cc1cc(C)nc(NC(=O)CSc2nnc3sc4ccccc4n23)n1	nt	-0.12
COCCN(Cc1cccs1)C(=O)Cn1c(=O)oc2ccccc21	-0.75	nt
COc1cc(-c2nc(-c3ccccc3)c(-c3ccccc3)[nH]2)ccc1O	nt	-0.82
Cc1ccc(C(=O)C2=C(O)C(=O)N(Cc3cccnc3)C2c2ccccc2F)o1 (configuration not stated)	-1.1	-0.28
NC(=O)c1nc(Nc2ccccc2)sc1NC(=O)c1cc(-c2ccco2)nc2ccccc12	20*	nt
c1ccc(-c2noc(-c3cccc4ccccc34)n2)nc1	0.01	12*
Nc1ccc2nn(-c3cccc(Cl)c3)nc2c1	4*	-0.74
Cc1cccn2c(=O)c(C(=O)NCCCN3CCCCC3C)c(O)nc12 (configuration not stated)	3.1	0.08
CC(C)CCNS(=O)(=O)c1cc(Br)cnc1N	1	0.93
C=CCn1c(=S)sc2c(Sc3nnc(-c4ccco4)o3)ncnc21	nt	-0.6
O=C(O)c1cc(=O)c2ccccc2[nH]1	0.48	-0.32
SMILES	HIV TAR-Tat	CDC25B-CDK2 inh
COc1ccc2ccccc2c1C1CC(=O)N2CN(Cc3ccco3)CSC2=C1C#N (configuration not stated)	0.91	5.8*
CC1(C)CC[C@]2(C(=O)O)CC[C@]3(C)C(=CC[C@@H]4[C@@]5(C)CC[C@H](O)C(C)(C)[C@@H]5CC[C@]43C)[C@@H]2C1	3.4	nt
CNC(=O)C1CCN(c2nnc(-n3c(C)ccc3C)s2)CC1	0.73	-0.24
Cc1ccc(C2CC(=O)N3CN(CCc4ccccc4)CSC3=C2C#N)cc1 (configuration not stated)	-0.62	2.7
CCOc1ccc(Nc2nc3ccccc3c3nnc(CC)n23)cc1	2.4	-3.4
COC(=O)c1sccc1NC(=O)c1cccs1	nt	6.7*
Nc1ccc(-c2nc3ccc(-c4nc5ccc(N)cc5[nH]4)cc3[nH]2)cc1	nt	9.9
CN1/C(=C\c2cc[n+](C)cc2)Sc2ccccc21	7.5*	0.14
CC(C)(C)Nc1ncnc2c1cnn2-c1ccccc1	-0.39	nt
CC(C)(C)NC(=O)NNc1nc2ccc(Cl)cc2s1	nt	-1.1
COc1ccccc1OCCN1CCN(C)CC1	1.1	-0.48
O=C(NC(NC(=S)Nc1cccc2ccccc12)C(Cl)(Cl)Cl)c1ccccc1F (configuration not stated)	nt	5.3*
CCOc1ccc(C2C3=C(Nc4nc(N)[nH]c(=O)c42)c2ccccc2C3=O)cc1 (configuration not stated)	2.4	14*
CN(C)c1ccc(Nc2cc(N3CCOCC3)c3noc4c3c2C(=O)c2ccccc2-4)cc1	-4.4	-0.37
O=C1c2c(O)cccc2Cc2cccc(O)c21	25*	nt
c1ccc(NC2=Nc3scc[n+]3[B-](c3ccccc3)(c3ccccc3)S2)cc1	nt	-1.9
CC1=C(C(=O)OCc2ccccc2)C(c2ccccc2C)n2ncnc2N1 (configuration not stated)	-0.56	0.61
Cc1ccc(N2C(=O)c3ccccc3C2Nc2cccnc2)nc1 (configuration not stated)	-0.5	12*
Cc1nc2sccn2c(=O)c1NC(=O)c1ccco1	1.4	nt
CCOc1cc(CNc2ccc3[nH]c(=O)[nH]c3c2)cc(Br)c1OCC	0.85	-1.7
Cc1nc(N=Nc2ccc(C(=O)O)cc2)c(COP(=O)(O)O)c(C=O)c1O	nt	-2.5
CCn1cnc2cc(NCc3nc4ccccc4n3C)ccc21	-0.54	2.5
